# Results from PubChem BioAssay AID504329 (Southern Research Specialized Biocontainment Screening …, 2011).
# Out of some 340,000 compounds screened, about 1,000 (0.29%) were called active. Not all results are given here. Potency and affinity values are given separately. Values without a mark were called inactive. Rule as the data show it: inconclusive = inhibition above about 27% without an active follow-up result; inactive = below that.
# Experiment: H1N1 influenza NS1A inhibitors, functional cell based assay (AID 504329)
# Details: percent inhibition, at 12.5 µM, stronger effect = higher value
row,SMILES,inhibition [%]
1,CCN(C(=O)COC(=O)CNS(=O)(=O)c1ccc2ccccc2c1)C1CCCCC1,-3.12
2,CCn1c(=O)[nH]c(=O)c2c(N)c(C(=O)c3ccccc3OC)sc21,14.2
3,CCC(CC)CN1CCC(CN2C(=O)C(=O)NC[C@@H]2[C@@H](C)CC)CC1,-5.8
4,CC(=O)c1cccc(NC(=O)C2CCN(C(=O)c3cccs3)CC2)c1,-11.1
5,Cc1ccc(SCC(=O)OCC(=O)Nc2ccc3[nH]c(=O)[nH]c3c2)cc1C,-0.9
6,COc1ccccc1NC(=O)/C(=C\c1cccs1)NC(=O)c1ccco1,2.01
7,COc1ccc2c(COC(=O)CC3Sc4ccccc4NC3=O)cc(=O)oc2c1 (configuration not stated),-3.14
8,Cc1c(NC(=O)NCc2ccccc2)c(=O)n(-c2ccccc2)n1C,0.65
9,Cc1c(NC(=O)CN2C(=O)C(=O)N(Cc3ccccc3)C2=O)c(=O)n(-c2ccccc2)n1C,-4.35
10,COc1ccc(/C=N/NC(=O)c2ccco2)cc1OCc1ccccc1,0.58
11,COc1ccc(/C=N/NC(=O)c2cc(C)oc2C)cc1OCc1ccccc1,9.7
12,CC(C)CCNC(=O)NC(=O)COc1ncnc2sccc12,-13.5
13,O=C(CSc1nncs1)Nc1cc(S(=O)(=O)N2CCOCC2)ccc1N1CCCC1,-2.14
14,O=C(COc1ccccc1[N+](=O)[O-])N1CCN(C(=O)c2ccco2)CC1,8.66
15,COc1ccc2c(c1)C(=NNC(=O)c1ccccn1)c1cc(OC)ccc1-2,-2.18
16,CCOc1ccc2c(c1)C(=NNC(=O)c1ccccn1)c1cc(OCC)ccc1-2,7.92
17,C/C(=N\NC(=O)C1CC1)c1cccnc1,-3.09
18,CCNC(=S)N1CCN(c2ccccn2)CC1,-6.5
19,C/C(=N/NC(=O)c1cnccn1)c1ccncc1,2.49
20,C/C(=N\NC(=S)NC1CCCCC1)c1cccs1,7.94
21,S=C(NC1CCCC1)N1CCN(c2ccccn2)CC1,-9.04
22,C/C(=N\NC(=S)NC1CCCCC1)c1ccccc1,11.5
23,CC(=O)c1nccs1,-23
24,C/C(CC(=O)NC1CCCCCC1)=N\NC(=O)c1cnccn1,2.22

row,SMILES,inhibition [%]
1,COc1cc(SC)ccc1C(=O)Nc1ccc2c(c1)CCN2S(C)(=O)=O,0.73
2,CC(=O)Nc1cc(C(=O)OCC(=O)c2ccc(C)cc2)ccc1C,2.61
3,CCOc1ccc(-c2nc(S(=O)(=O)c3ccccc3)c(N3CCOCC3)o2)cc1,6.87
4,CNC(=O)c1c(NC(=O)C2=COCCO2)sc2c1CCC(C)C2 (configuration not stated),-0.48
5,COc1ccc(CCN(Cc2ccccn2)C(=S)Nc2ccccc2F)cc1OC,2.66
6,Cc1cccc(N2CCN(C(=O)CCn3c(=O)[nH]c4ccsc4c3=O)CC2C)c1 (configuration not stated),14.2
7,CC(C)[C@H](NC(=O)OCc1ccccc1)C(=O)OCC(=O)Nc1ccc(N2CCOCC2)cc1,-2.26
8,O=C(CSc1nnc(-c2ccccn2)o1)Nc1ccccc1,-0.31
9,O=C(CSc1ncccn1)Nc1ccccc1,-12.3
10,O=C(CSc1ccc(C(F)(F)F)cn1)Nc1ccccc1,-2.05
11,O=C(CSc1ccccn1)Nc1ccc(NC(=O)CSc2ccccn2)cc1,3.94
12,O=C(N/N=C/C1CC2CCC1C2)c1ccc2c(c1)OCO2 (configuration not stated),4.78
13,Cc1ccccc1C(=O)c1cccn1CC(=O)NCCCc1ccccc1,-0.87
14,CCOC(=O)c1c(C)[nH]c(C(=O)OCc2ccc(F)cc2)c1C,-5.78
15,CCOC(=O)C1=C(c2ccccc2)NC(=O)NC1c1ccc(OCC#N)c(OC)c1 (configuration not stated),1.47
16,CCOC(=O)C1=C(c2ccccc2)NC(=O)NC1c1ccc(OC)c(OC)c1 (configuration not stated),-15.2
17,CCOC(=O)C1=C(COc2ccccc2)NC(=O)NC1c1ccc(Cl)cc1 (configuration not stated),3.45
18,CCOc1ccc(C2NC(=O)NC(C)=C2C(=O)OCc2ccccc2)cc1 (configuration not stated),-2.43
19,CCOC(=O)[C@@H]1[C@H]2COc3cc(OC)ccc3[C@@H]2N2C(=O)N(c3cccc(C)c3)C(=O)[C@]12C,2.49
20,COc1ccc(C2=CC(c3ccc(OC)c(OC)c3)c3c(c4ccccc4oc3=O)O2)cc1OC (configuration not stated),26.9
21,Cc1ccc(NC2(C(N)=O)CCCC2)cc1,-3.06
22,CCC1=C(C)C(N2CCOCC2)=NP(N2CCOCC2)(N2CCOCC2)=N1,3.31
23,CCC(Sc1nc(C)cc(=O)[nH]1)C(=O)Nc1sc2c(c1C#N)CCCC2 (configuration not stated),-5.51
